From paper PMC13083723 (Patterns, 2026)
Among all 5,400 compounds or so, about 190 (3.5%) showed an effect of 50% or more. This is one part of a sample in which strong results are shown more often than they occur. Positions of bridges follow the written chain, without caps; N, C: chain ends. Non-standard residues stand in square brackets, D forms with d. Residues, ends and D or L forms follow the SMILES beside them. *: point of attachment. Heptanoyl(5-Me) = CCC(C)CCCC(=O)*; Dab = NCC[C@H](N)C(=O)O

What follows are compounds tested on Vero-E6 (assay: primary screen, phospholipidosis by LipidTOX staining; higher = more effect of the substance). Settings: 10 µM.
In short: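 Single-concentration screen at 10 μM, with DMSO 0.1 v/v % and amiodarone 10 μM as controls. Read-out is LipidTOX Red phospholipid staining, which tolerates aldehyde fixation, in Vero-E6 cells.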
Work on COC(=O)C(c1ccccc1)C1CCCCN1 (stereo not drawn) yielded a result_ITMP of 10.3%.
In the case of Fc1ccc(C(OCCN2CCN(CCCc3ccccc3)CC2)c2ccc(F)cc2)cc1, the result_ITMP is reported as 24.8%.
CC1(C)S[C@@H]2[C@H](NC(=O)COc3ccccc3)C(=O)N2[C@H]1C(=O)[O-] gave a result_ITMP of -2.47%.
O=[N+]([O-])O[C@@H]1CO[C@H]2[C@@H]1OC[C@@H]2O showed a result_ITMP of -9.17%.
Work on C=C1/C(=C/C=C2\CCC[C@]3(C)[C@@H]([C@H](C)/C=C/[C@@H](C)C(C)C)CC[C@@H]23)C[C@@H](O)C[C@@H]1O yielded a result_ITMP of -2.6%.
CN1CCN2c3ccccc3Cc3ccccc3C2C1 (stereo not drawn) was tested, and the result_ITMP was 15.9%.
CC(Cc1cccc(C(F)(F)F)c1)NCCOC(=O)c1ccccc1 (stereo not drawn) showed a result_ITMP of 6.92%.
Work on O=C(O)c1cc(O)c2ccccc2n1 yielded a result_ITMP of 3.47%.
With O=S(=O)(c1cccc2cnccc12)N1CCNCC1 the result_ITMP was 0.47%.
O=C(/C=C/c1c(C(=O)[O-])[nH]c2cc(Cl)cc(Cl)c12)Nc1ccccc1 was tested, and the result_ITMP was 0.43%.
For C=CC(=O)N1CCCC(n2nc(-c3ccc(Oc4ccccc4)cc3)c3c(N)ncnc32)C1 (stereo not drawn), the result_ITMP was -4.8%.
For CCC(C)CCCC(=O)N[C@@H](CCN)C(=O)N[C@H](C(=O)N[C@@H](CCN)C(=O)N[C@H]1CCNC(=O)[C@H]([C@@H](C)O)NC(=O)[C@H](CCN)NC(=O)[C@H](CCN)NC(=O)[C@H](CC(C)C)NC(=O)[C@@H](CC(C)C)NC(=O)[C@H](CCN)NC1=O)[C@@H](C)O (stereo partly drawn) [R4A_0005175_001 / SPE_A18924964] ({Heptanoyl(5-Me)}-[Dab]T[Dab][Dab][Dab][dL]L[Dab][Dab]T; lactam 4-C), the result_ITMP was -1.3%.
CCC(C)[C@H]1O[C@]2(C=C[C@@H]1C)C[C@@H]1C[C@@H](C/C=C(\C)[C@@H](OC3C[C@H](OC)C(O[C@H]4C[C@H](OC)[C@@H](O)[C@H](C)O4)[C@H](C)O3)[C@@H](C)/C=C/C=C3\CO[C@@H]4[C@H](O)C(C)=C[C@@H](C(=O)O1)[C@]34O)O2 (stereo partly drawn) gave a result_ITMP of -3.77%.
Nc1ncccc1-c1nc2ccc(-c3ccccc3)nc2n1-c1ccc(C2(N)CCC2)cc1 showed a result_ITMP of 91.9%.
In the case of CCN(CC)CCOc1ccc(Cc2ccccc2)cc1, the result_ITMP is reported as 30.2%.
COc1cc2c(NC3CCN(C(C)C)CC3)nc(N3CCC(F)(F)CC3)nc2cc1OCCCN1CCCC1 was tested, and the result_ITMP was 8.94%.
Work on CC(C)(O)CC(=O)[O-] yielded a result_ITMP of -6.24%.
Nc1nc(S)c2nc[nH]c2n1 gave a result_ITMP of 26.6%.
Work on CN1CCCCC1CCN1c2ccccc2Sc2ccc(S(C)=O)cc21 (stereo not drawn) yielded a result_ITMP of -0.95%.
Compound C[C@H](Cc1ccc(OCC(=O)[O-])cc1)NC[C@H](O)c1cccc(Cl)c1 has a result_ITMP of -1.85%.
In the case of N[C@@H]1[C@H]2CN(c3nc4c(cc3F)c(=O)c(C(=O)O)cn4-c3ccc(F)cc3F)C[C@@H]12, the result_ITMP is reported as 0.39%.
C=CC(=O)Nc1cccc(Oc2nc(Nc3ccc(N4CCN(C)CC4)cc3)ncc2Cl)c1 gave a result_ITMP of 70.5%.
For O=C([O-])[C@H](O)[C@@H](O)[C@H](O)[C@H](O)CO, the result_ITMP was -4.67%.
O=C(O)c1ccccc1C(=O)Nc1ccc(-c2ccccc2)cc1 gave a result_ITMP of -1.06%.
Work on CCN(CC)CCO[C@H]1CC[C@@]2(C)C(=CC[C@@H]3[C@@H]2CC[C@]2(C)C(=O)CC[C@@H]32)C1 yielded a result_ITMP of 61%.
CO[C@@]1(NC(=O)Cc2cccs2)C(=O)N2C(C(=O)[O-])=C(COC(N)=O)CS[C@@H]21 was tested, and the result_ITMP was -2.27%.
CCN(CC)CC1CCN(c2ncc3ncnc(Nc4ccc(F)c(Cl)c4)c3n2)CC1 gave a result_ITMP of 97%.
In the case of Cc1ccccc1C(c1ccccc1C)N1C2CCC1CC(O)(c1ccccc1)C2 (stereo not drawn), the result_ITMP is reported as -2.82%.
Compound CC(C)NCC(O)COc1ccc(CC(N)=O)cc1 (stereo not drawn) [R4A_0002533_001 / SPE_K44993696] has a result_ITMP of -2.42%.
With Nc1c(S(=O)(=O)[O-])cc(Nc2cccc3ccccc23)c2c1C(=O)c1ccccc1C2=O the result_ITMP was -11.1%.
Work on CCCC(=O)c1cc(F)ccc1OCC(O)CNC(C)(C)C (stereo not drawn) yielded a result_ITMP of 20.3%.
C1=C/COCc2cc(ccc2OCCN2CCCC2)Nc2nccc(n2)-c2cccc(c2)COC/1 gave a result_ITMP of 78.8%.
C#C[C@]1(O)CC[C@H]2[C@@H]3CCC4=CC(=O)CC[C@@H]4C3CC[C@@]21CC (stereo partly drawn) was tested, and the result_ITMP was -2.07%.
Work on CCCC(CCC)C(=O)NCC(N)=O yielded a result_ITMP of -5.65%.
With COc1ccc(C(=O)/C(Cc2cc(OC)c(OC)c(OC)c2)=C(\C(=O)[O-])c2ccc3c(c2)OCO3)cc1 the result_ITMP was -3.57%.
Work on Cc1cc(Nc2ncc(Cl)c(Nc3ccccc3S(=O)(=O)C(C)C)n2)c(OC(C)C)cc1C1CCNCC1 yielded a result_ITMP of 50.9%.
Work on Fc1cc(F)c2c(c1)[C@H]1C=CC[C@H]1C(c1cccnc1)N2 (mixture of isomers) yielded a result_ITMP of -14.4%.
O=C(O)CC/C=C\C[C@@H]1CO[C@H](c2ccccc2Cl)O[C@@H]1c1ccccc1O (racemic) was tested, and the result_ITMP was -1.11%.
For CNCCC=C1c2ccccc2CCc2ccccc21, the result_ITMP was 64.4%.
CN1CCN(CCOc2cc(OC3CCOCC3)c3c(Nc4c(Cl)ccc5c4OCO5)ncnc3c2)CC1 was tested, and the result_ITMP was 58.5%.
CCS(=O)c1nc(-c2cccc(OCc3ccccc3)c2)cc(C(F)(F)F)n1 (stereo not drawn) was tested, and the result_ITMP was -1.04%.
CC[C@H]1[C@@H](O)C2C3CC[C@H]([C@H](C)CCC(=O)O)[C@@]3(C)CCC2[C@@]2(C)CC[C@@H](O)C[C@@H]12 (stereo partly drawn) showed a result_ITMP of -3.95%.
In the case of O=C(O)c1ccc(CN2CCC(CN[C@@H]3C[C@H]3c3ccccc3)CC2)cc1, the result_ITMP is reported as -1.25%.
For CC1(C)[C@@H]2CC[C@@]1(C)C(=O)C2 [R4A_0000828_001 / SPE_K15714472], the result_ITMP was -1%.
In the case of O=C1[C@@H]2[C@H]3CC[C@H](C3)[C@@H]2C(=O)N1C[C@@H]1CCCC[C@H]1CN1CCN(c2nsc3ccccc23)CC1, the result_ITMP is reported as 3.52%.
CNCCC(Oc1ccccc1OC)c1ccccc1 (stereo not drawn) was tested, and the result_ITMP was 13%.
C#C[C@]1(OC(C)=O)CCC2C3CCC4=C/C(=N/O)CCC4C3CC[C@@]21CC (stereo partly drawn) gave a result_ITMP of 1.9%.
Work on CCN1CCN(Cc2ccc(Nc3ncc(F)c(-c4cc(F)c5nc(C)n(C(C)C)c5c4)n3)nc2)CC1 yielded a result_ITMP of 76.7%.
C[C@H](CCC(=O)NCCS(=O)(=O)O)[C@H]1CC[C@H]2[C@@H]3[C@@H](O)C[C@@H]4C[C@H](O)CC[C@]4(C)[C@H]3CC[C@]12C gave a result_ITMP of 3.34%.
In the case of CCCn1c(=O)c2nc(C3CCCC3)[nH]c2n(CCC)c1=O, the result_ITMP is reported as 9.14%.
For Cc1cc2c(s1)Nc1ccccc1N=C2N1CCN(C)CC1, the result_ITMP was -8.9%.
Work on CNc1ncc2cc(-c3cc(NC(=O)NCCC(C)(C)C)c(F)cc3C)c(C)nc2n1 yielded a result_ITMP of -7.16%.
O=C(CN1C2=NCCN2c2ccccc21)c1ccc(-c2ccccc2)cc1 gave a result_ITMP of 53.9%.
With NC(CSC(c1ccccc1)(c1ccccc1)c1ccccc1)C(=O)O (stereo in doubt) the result_ITMP was -1.96%.
Cc1c(-c2ccc(O)cc2)n(Cc2ccc(OCCN3CCCCCC3)cc2)c2ccc(O)cc12 was tested, and the result_ITMP was 57.2%.
CCCCOc1ccc(C(=O)Nc2ccc(F)cc2F)cc1 gave a result_ITMP of -8.12%.
CCCCCCCCCCCCCCCC(=O)OC[C@@H](NC(=O)C(Cl)Cl)[C@H](O)c1ccc([N+](=O)[O-])cc1 showed a result_ITMP of -1.35%.
Compound COc1ccc(Cc2nc(=O)c3c(C)nc([C@@H](CCCc4ccccc4)[C@@H](C)O)n3[nH]2)cc1OC has a result_ITMP of 0.34%.
With COc1cc(OC2CCN(C)CC2)ccc1Nc1ncc2c(n1)n(C1CCCC1)c(=O)n2C the result_ITMP was 37.2%.
In the case of CC(=O)NCCc1c[nH]c2ccccc12, the result_ITMP is reported as -3.74%.
CNC(=O)c1ccccc1Nc1cc(Nc2ccc(N3CCOCC3)cc2OC)ncc1C(F)(F)F gave a result_ITMP of 10.6%.
In the case of CN1c2c(nc(N)[nH]c2=O)NC[C@@H]1CNc1ccc(C(=O)N[C@@H](CCC(=O)[O-])C(=O)[O-])cc1, the result_ITMP is reported as -7.73%.
Work on O=C(c1ccc(-c2ccc(Cl)cc2)o1)N(Cc1ccccn1)c1ccc(N2CCNCC2)cc1 yielded a result_ITMP of 104%.
C[C@@H]1[C@H](O)[C@@H](C)/C=C/C=C/C=C/C=C/C=C/C=C/C=C/[C@H](O[C@@H]2O[C@H](C)[C@@H](O)[C@H](N)[C@@H]2O)C[C@@H]2O[C@](O)(C[C@@H](O)C[C@@H](O)[C@H](O)CC[C@@H](O)C[C@@H](O)CC(=O)O[C@H]1C)C[C@H](O)[C@H]2C(=O)O gave a result_ITMP of 0.23%.
NC[C@@H]1O[C@H](O[C@H]2[C@@H](O)[C@H](O[C@@H]3[C@@H](O)[C@H](N)C[C@H](N)[C@H]3O[C@H]3O[C@H](CN)[C@@H](O)[C@H](O)[C@H]3N)O[C@@H]2CO)[C@H](N)[C@@H](O)[C@@H]1O showed a result_ITMP of -2.72%.
CN[C@@H]1C(OC2[C@H](O[C@H]3[C@H](O)[C@@H](O)[C@H](NC(=N)N)[C@@H](O)[C@@H]3NC(=N)N)OC(C)[C@]2(O)CO)OC(CO)C(O)C1O (stereo partly drawn) showed a result_ITMP of -3.92%.
